# According to PubChem BioAssay AID1788 (Vanderbilt High Throughput Screening Facility, 2009):
# A number with no mark means an inactive call. No rule for the calls is given here.
# Experiment: PubChem AID 1788
# Conditions: MDS Pharma lead profiling panel, radioligand binding; GABAA central (rat), Flunitrazepam site; at 10 µM; hits give high values
smiles,measurement,value
CCOC(=O)N1CCC(NCCNC(=O)c2ccccc2C)CC1,inhibition,-12%
